GAA850 FXN act – FXN promoter activators, primary screen, cell-based, luciferase luminescence, HEK293 lucGAA850; actives 0.56% (n = 360,000); HEK293 lucGAA850 FXN promoter luciferase reporter, 24 h; percent of 10 µM SAHA response; activation, % at 6 µM;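 active means activation above the average of all compounds screened plus 3 SD, cutoff fixed separately per campaign, cut at about 7.5% in these data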
MITF act – activators of MITF-driven TRPM1 promoter reporter, primary screen, cell-based, SK-MEL-5, luciferase, single point; SK-MEL-5 TRPM1-promoter luciferase, 24 h; % of positive control, neutral wells = 0; activation, % at 12.5 µM; actives 0.75% (n = 300,000); AID 588334, 2011;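 active means mean activation of at least 80% with every replicate also reaching 80%; inconclusive means mean reaches 80% but some replicate falls short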
esBAF inh – Bmi1 luciferase reporter increase in mESCs, primary screen, esBAF inhibitor project, mouse ES cells, Bmi1 luciferase knock-in, single point | 24 h; 100% = twice the neutral-well signal | AID 602393, 2012 | reporter increase, % at 12.5 µM | actives 2% (n = 350,000); in the data active means activation above about 40%; inconclusive means no clear call, values can overlap the other calls;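 further: a rise in the Bmi1 reporter signal indicates esBAF inhibition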
Wnt act – Wnt/beta-catenin pathway activators, primary screen, cell-based, plate reader, single point; activation, % at 9.35 µM; actives 1.2% (n = 300,000); Wnt/beta-catenin reporter cell assay, activator; in the data active means activation above about 30%, passing the limit was not always enough; inconclusive means no clear call, values can overlap the other calls
Hits are given with their value. Most compounds without a hit are left out; they make up all but 2.8% or so of the library.

`O=c1c2ccccc2nc(N/N=C/c2c(O)ccc3ccccc23)n1O` gave GAA850 FXN act inactive, MITF act inactive and esBAF inh inactive.
`CCCC(=O)Nc1ccc2c(c1)C(=O)N(C)[C@@H]1CC[C@@H](CC(=O)NCCOC)O[C@@H]1CO2` gave esBAF inh inactive.
COc1cccc(C#CC2=CC(=O)CC(C)(C)C2)c1 was read as GAA850 FXN act inactive, esBAF inh 134 and Wnt act inactive.
For COC(=O)Nc1nnc(/C=C/c2ccc(OC)cc2)s1 the results were GAA850 FXN act inactive, MITF act inactive and Wnt act inactive.
CN(C)/C=C/C(=O)c1ccc(Cl)cc1 was read as GAA850 FXN act inactive, esBAF inh inactive and Wnt act inactive.
For CCn1nc(C(=O)OCC(=O)Nc2nc(-c3ccc(OC)cc3)cs2)c2ccccc2c1=O the results were GAA850 FXN act inactive, MITF act inactive and esBAF inh 57.
For O=C(/C=C/c1cc2ccccc2o1)c1ccccc1O the results were GAA850 FXN act inactive, MITF act inconclusive and Wnt act 39.
`Fc1cccc2sc(Nc3nc4cc5c(cc4s3)OCCO5)nc12` gave GAA850 FXN act inactive, MITF act inactive and Wnt act inactive.
`CC(=O)c1cccc(NC(=O)c2sc3nc4n(c(=O)c3c2C)CCCC4)c1` gave GAA850 FXN act inactive, MITF act inactive, esBAF inh 49.0 and Wnt act inactive.
COCCNc1oc(-c2ccc(Cl)cc2)nc1C#N was read as GAA850 FXN act inactive, MITF act 81.3 and Wnt act 43.1.
For C[C@@H]1CN([C@@H](C)CO)C(=O)c2cc(NC(=O)Nc3ccc4c(c3)OCO4)ccc2O[C@@H](C)CCCCO[C@H]1CN(C)C(=O)Nc1ccccc1 the results were esBAF inh 65.9.
CC1CCN(CCc2nc3cc(NC(=O)Nc4ccccc4)ccc3n2C)CC1 was read as GAA850 FXN act inactive, esBAF inh 44 and Wnt act inactive.
Cc1ccc(C(=O)NCc2ccc3c(c2)OCO3)cc1Cl was read as GAA850 FXN act inactive, esBAF inh inactive and Wnt act inactive.
`S=C(Nc1ccccc1)Nc1nccs1` gave GAA850 FXN act inactive, MITF act inactive, esBAF inh 60 and Wnt act inactive.
`CC1(C(=O)NS(=O)(=O)c2ccc(C#N)cc2)CCN1C(=O)C1CCCCC1` (stereo unspecified) gave GAA850 FXN act inactive, esBAF inh inactive and Wnt act inactive.
CCOC(=O)C1(Cc2ccccc2Cl)CCN(C(=O)c2cc(C)on2)CC1 was read as GAA850 FXN act inactive, MITF act inactive, esBAF inh inactive and Wnt act inactive.
For CS(=O)(=O)Nc1ccc2c(c1)[C@H]1C[C@@H](CC(=O)N3CCOCC3)O[C@H](CO)[C@H]1O2 the results were esBAF inh inactive.
CCCCn1c(O)c(/C=C/C=C/C=Nc2ccccc2)sc1=S was read as GAA850 FXN act inactive, MITF act inactive and Wnt act inactive.
Screening C[C@H]1CCCCO[C@@H](CN(C)Cc2ccncc2)[C@@H](C)CN([C@@H](C)CO)C(=O)c2cc(NC(=O)Nc3ccc4c(c3)OCO4)ccc2O1 returned esBAF inh 80.0.
Screening COc1ccc(Nc2ncnc3ccccc23)cc1 returned GAA850 FXN act inactive, MITF act 97, esBAF inh inactive and Wnt act inactive.
For O=C(NC[C@H]1[C@@H](c2ccccc2)[C@@H](CO)N1CC1CCCC1)C1CC1 the results were esBAF inh inactive.
`COc1ccc(-c2nnc(-c3ccc(F)cc3)o2)cc1` gave GAA850 FXN act inactive, MITF act inactive, esBAF inh inactive and Wnt act 35.6.
`Oc1ccccc1C1=Nc2nc3ccccc3n2C(c2ccccc2)C1` (stereo unspecified) gave GAA850 FXN act inactive, MITF act inactive and esBAF inh 49.
`Brc1ccc(-c2cn3ccccc3n2)cc1` gave GAA850 FXN act inactive, MITF act inactive, esBAF inh inactive and Wnt act 49.1.
COC(=O)c1ccc(N2CCCCC2)c(N)c1 was read as GAA850 FXN act inactive, MITF act 88, esBAF inh 58 and Wnt act inactive.
CS(=O)(=O)Nc1ccc2c(c1)[C@H]1C[C@@H](CC(=O)NCc3ccncc3)O[C@@H](CO)[C@H]1O2 was read as esBAF inh inactive.
Cc1cccc(/C=C/c2nc3ccccc3c(=O)[nH]2)c1 was read as GAA850 FXN act inactive, MITF act inactive and Wnt act inactive.
O=C(C[C@H]1CC[C@H](NC(=O)c2ccncc2)[C@@H](CO)O1)NCC1CCCCC1 was read as esBAF inh inactive.
`COCn1c(-c2cccc(Br)c2)nc2ccccc21` gave GAA850 FXN act inactive, MITF act inactive and esBAF inh inactive.
C[C@@H]1CN([C@H](C)CO)C(=O)c2cccc(NC(=O)Nc3ccccc3)c2O[C@H]1CN(C)S(=O)(=O)c1ccc(F)cc1 was read as esBAF inh inactive.
For Cc1noc(C)c1NC(=O)Nc1ccc2c(c1)CC(=O)N([C@@H](C)CO)C[C@H](C)[C@H](CN(C)C)O2 the results were esBAF inh inactive.
`Cc1ccc(S(=O)(=O)Nc2ccc3c(c2)C(=O)N([C@@H](C)CO)C[C@H](C)[C@@H](CN(C)C(=O)Nc2c(C)noc2C)OCCCC[C@@H](C)O3)cc1` gave esBAF inh inactive.
`C[C@H](CO)N1C[C@H](C)[C@H](CN(C)Cc2ccc(C(=O)O)cc2)Oc2ccc(NS(=O)(=O)c3ccccc3)cc2CC1=O` gave esBAF inh inactive.
CC(=O)Nc1ccc(NC(=O)c2ccc(-c3ccccc3Cl)o2)cc1 was read as GAA850 FXN act inactive, MITF act inactive, esBAF inh 42.9 and Wnt act inactive.
`Cc1sc2nc(C(C)C)nc(SCC(=O)NC3CC3)c2c1C` gave GAA850 FXN act inactive, MITF act inactive, esBAF inh inactive and Wnt act inactive.
For O=C(N[C@H]1C=C[C@@H](CC(=O)N2CCc3ccccc3C2)O[C@H]1CO)C1CC1 the results were esBAF inh inactive.
`Cc1ccc(S(=O)(=O)N(C)C[C@@H]2OCCCC[C@H](C)Oc3ccc(NS(=O)(=O)c4cn(C)cn4)cc3C(=O)N([C@@H](C)CO)C[C@@H]2C)cc1` gave esBAF inh inactive.
Screening CSc1ccccc1NC(=O)COc1ccccc1Cl returned GAA850 FXN act inactive, MITF act inactive and esBAF inh inactive.
Screening O=C(c1cccs1)N1CCN(c2nc3c(F)cc(F)cc3s2)CC1 returned GAA850 FXN act inactive, MITF act inactive, esBAF inh 43.1 and Wnt act inactive.
For CC(=O)c1ccc(N/C=C\C(=O)c2ccc(C)cc2)cc1 the results were GAA850 FXN act inactive, MITF act 93 and Wnt act 66.
For O=C1c2ccccc2CCc2ccccc21 the results were GAA850 FXN act inactive, MITF act inactive, esBAF inh inactive and Wnt act inactive.

Screening results (PubChem)
